{"source": "PubChem BioAssay AID2314", "about": "(National Center for Advancing Translational Sciences (NCATS), 2010)", "note": "About 37,000 (12%) of roughly 300,000 compounds were called active. Cut-off read from the data, not from the text of the source: active = max response mostly above about 13% (no sharp cut-off); inactive = mostly below about 14%. The list comes from a sample in which actives are over-represented; it also holds similar structures and randomly drawn compounds.", "data": [{"test": "Cycloheximide Counterscreen for Small Molecule Inhibitors of Shiga Toxin; note: read at 38.3 µM for the half of the compounds with a filed dose; 0% is about no effect", "settings": "cell reporter, cycloheximide protein synthesis inhibition counterscreen; hits give high values", "values": [{"smiles": "COc1ccccc1C(=O)Nc1cccc(C(=O)N2CCOCC2)c1", "max response": "-2.39% (inactive)"}, {"smiles": "COc1cc(SC)ccc1C(=O)NCCOc1ccccc1Cl", "max response": "57.7% (active)"}, {"smiles": "COc1ccc(CN2CCn3ncc(C(=O)Nc4ccc(Cl)cc4Cl)c3C2=O)cc1", "max response": "-1.27% (inactive)"}, {"smiles": "COc1cc(Nc2nc3ccc(Cl)cc3n3cnnc23)cc(OC)c1OC", "max response": "-8.65% (inactive)"}, {"smiles": "CC1CCCN(CC(O)COc2ccc3c(c2)OCO3)C1", "note": "(stereo not drawn)", "max response": "4.28% (inactive)"}, {"smiles": "Cc1cccnc1NC(=O)c1cccc(S(=O)(=O)N2CCN(c3ccc(F)cc3)CC2)c1", "max response": "-1.47% (inactive)"}, {"smiles": "Cc1ccc(-n2c(SCC(=O)N/N=C/C=C/c3ccccc3[N+](=O)[O-])nc3ccccc3c2=O)cc1", "max response": "-7.24% (inactive)"}, {"smiles": "CC(=O)N1c2ccccc2N(Cc2ccc([N+](=O)[O-])cc2)C(=O)C1(C)C", "max response": "10.6% (inactive)"}, {"smiles": "CS(=O)(=O)N1CCc2nc(-c3ccccc3)sc2C1", "max response": "47.1% (active)"}, {"smiles": "O=C(O)c1ccccc1C(=O)Nc1ccccc1[N+](=O)[O-]", "max response": "0.991% (inactive)"}, {"smiles": "CCc1c(C)nc2cc(-c3cccs3)[nH]n2c1=O", "max response": "29.6% (active)"}, {"smiles": "CCCCCCCC(=O)NC(Nc1ccccc1OC)C(Cl)(Cl)Cl", "note": "(stereo not drawn)", "max response": "1.89% (inactive)"}, {"smiles": "CCCc1nnc(SCC(=O)Nc2ccc(C(=O)OCC)cc2)o1", "max response": "3.14% (inactive)"}, {"smiles": "COc1ccccc1C1CCN(C(=S)Nc2ccc(Br)cc2)CC1", "max response": "21.5% (active)"}, {"smiles": "CC(=O)N1c2ccc(S(=O)(=O)N(C)CC(=O)N(C)Cc3ccccc3)cc2CC1C", "note": "(stereo not drawn)", "max response": "-2.22% (inactive)"}, {"smiles": "NC(=O)c1sc2nc3c(c(-c4ccccc4)c2c1N)CCC3", "max response": "-2.08% (inactive)"}, {"smiles": "COc1ccc(OC)c(NC(=S)N2CCc3ccccc3C2)c1", "max response": "9.77% (inactive)"}, {"smiles": "COc1ccc(S(=O)(=O)N(CC(=O)N/N=C/c2ccccc2C(=O)O)c2ccccc2OC)cc1", "max response": "1.7% (inactive)"}, {"smiles": "Cc1cc(NS(=O)(=O)c2ccc(NC(=O)c3cccnc3)cc2)nc(C)n1", "max response": "1.8% (inactive)"}, {"smiles": "CC(C)c1ccc(S(=O)(=O)N2CCN(C(=O)c3ccc(N4CCCC4)c([N+](=O)[O-])c3)CC2)cc1", "max response": "21.7% (inactive)"}, {"smiles": "O=C(COC(=O)c1ccc(NS(=O)(=O)c2cccs2)cc1O)Nc1ccc(F)cc1", "max response": "0.935% (inactive)"}, {"smiles": "O=C(Cn1c(=O)sc2ccccc21)Nc1nc2c(s1)CCCC2", "max response": "3.35% (inactive)"}, {"smiles": "COc1ccc(OCc2ccc(-c3nc4ccccc4c(=O)n3N)o2)cc1", "max response": "30.2% (active)"}, {"smiles": "CCCCNC(=O)c1ccccc1NC(=O)C1=C(C)OCCS1", "max response": "1.86% (inactive)"}, {"smiles": "CN(Cc1ccccc1)C(=O)CSc1nc2ccccc2[nH]1", "max response": "39.7% (active)"}, {"smiles": "CCN(CC)CCN(C(=O)c1ccc(S(=O)(=O)N2CCOCC2)cc1)c1nc2cc3c(cc2s1)OCCO3", "max response": "13.6% (active)"}, {"smiles": "COC(=O)c1ccc(NC(=O)Nc2ccc(C)cc2)cc1", "max response": "25.1% (active)"}, {"smiles": "OC(c1ccc(Cl)cc1)C(CN1CCOCC1)c1ccccc1", "note": "(stereo not drawn)", "max response": "-2.76% (inactive)"}, {"smiles": "Cc1nc(N)sc1N=Nc1c(C)n(C)n(-c2ccccc2)c1=O", "max response": "-1.65% (inactive)"}, {"smiles": "CC(=O)Nc1nc(N(C)C)nc(N(C)C)n1", "max response": "26.5% (active)"}, {"smiles": "COc1ccccc1N1CCC(N2CCN(CC(C)(C)C)C(CCO)C2)CC1", "note": "(stereo not drawn)", "max response": "1.35% (inactive)"}, {"smiles": "NC(=O)c1c(Nc2nc3c(F)cccc3s2)sc2c1CCCC2", "max response": "17.8% (active)"}, {"smiles": "CCC(C)(C)NC(=O)CN(Cc1cccs1)C(=O)CNS(=O)(=O)c1ccc(F)cc1", "max response": "1.08% (inactive)"}, {"smiles": "CN1c2ccc([N+](=O)[O-])cc2C(C)(C)C12C=Cc1cc(C(=O)O)ccc1O2", "note": "(stereo not drawn)", "max response": "-2.71% (inactive)"}, {"smiles": "COc1cccc(NC(=O)Nc2nnc(N3CCCCC3C)s2)c1", "note": "(stereo not drawn)", "max response": "43.6% (active)"}, {"smiles": "CC(C)(C)NC(=O)c1cc(NC(=O)c2ccco2)cc(NC(=O)c2ccco2)c1", "max response": "-2.77% (inactive)"}, {"smiles": "Cc1cccc(NC(=O)c2cccc(C(F)(F)F)c2)c1", "max response": "29.9% (active)"}, {"smiles": "O=C(CC1NCCc2ccccc21)Nc1cccc(Cl)c1", "note": "(stereo not drawn)", "max response": "30.4% (active)"}, {"smiles": "O=C(CNC(=O)c1cccnc1)N/N=C/c1cc(Br)c(O)c(Br)c1", "max response": "-1.81% (inactive)"}, {"smiles": "N#CCC(=O)N/N=C/c1ccc(SCC(=O)Nc2ccccc2)o1", "max response": "2.34% (inactive)"}, {"smiles": "O=C(NCCSCc1ccccc1)c1ccc(Cl)c(S(=O)(=O)N2CCOCC2)c1", "max response": "-2.82% (inactive)"}, {"smiles": "COc1ccccc1CNC(=O)C1CCN(S(=O)(=O)c2ccc3c(c2)CC(C)N3C(=O)C2CC2)CC1", "note": "(stereo not drawn)", "max response": "1.43% (inactive)"}, {"smiles": "Cc1ccc(/C=N/NC(=O)C2=NNC(c3ccccc3)(c3ccccc3)C2)c(O)c1", "max response": "9.49% (inactive)"}, {"smiles": "Cc1ccc2c(c1)N(S(=O)(=O)c1cc(-c3cc(C)no3)ccc1C)CCO2", "max response": "1.76% (inactive)"}, {"smiles": "CCNC(=S)N1CCN(C(=O)c2ccco2)CC1", "max response": "-0.408% (inactive)"}, {"smiles": "COc1nc(NC2CCCCC2)nc(N2CCCCCC2)n1", "max response": "8.36% (inactive)"}, {"smiles": "CC(=O)c1cnc(-c2ccccc2)s1", "max response": "35.2% (active)"}, {"smiles": "COc1ccc(/C=N/NC(=O)C2CC2)c(OC)c1OC", "max response": "3.25% (inactive)"}, {"smiles": "CCCCC(CCC(=O)Nc1ccc(C(=O)OCC)cc1)C(=O)O", "note": "(stereo not drawn)", "max response": "0.691% (inactive)"}, {"smiles": "CCOC(=O)C1(Cc2ccccc2C)CCCN(C(=O)c2ccc(COC)o2)C1", "note": "(stereo not drawn)", "max response": "35.6% (active)"}, {"smiles": "CC(C)Cn1c(=O)c2ccccc2n2c(CCC(=O)NCc3ccccn3)nnc12", "max response": "15.7% (inactive)"}, {"smiles": "COc1cc(OC)c(C(=O)NC2CC(C)(C)NC(C)(C)C2)cc1OC", "max response": "-1.33% (inactive)"}, {"smiles": "Cn1nccc1/C=N\\NC(=O)c1ccc(Cl)cc1", "max response": "14.7% (active)"}, {"smiles": "CC1CCCCC1NC(=O)CCS(=O)(=O)c1ccc2c(c1)NC(=O)CO2", "note": "(stereo not drawn)", "max response": "-2.74% (inactive)"}, {"smiles": "O=C(c1ccc(-c2ccccc2)cc1)C1CCCN(C(=O)c2cncs2)C1", "note": "(stereo not drawn)", "max response": "-0.779% (inactive)"}, {"smiles": "NC(=O)CC(NC(=O)Cc1cccc2ccccc12)c1ccc(NCc2cc(F)ccc2F)c([N+](=O)[O-])c1", "note": "(stereo not drawn)", "max response": "-1.72% (inactive)"}, {"smiles": "CCOC(=O)C(CC)Sc1ncnc2c1nnn2-c1ccc(F)cc1", "note": "(stereo not drawn)", "max response": "-1.76% (inactive)"}, {"smiles": "C/C(=N\\NC(=S)NCc1ccccc1)C1CCCCC1", "max response": "-2.61% (inactive)"}, {"smiles": "CCC(=O)c1c[nH]c(C(=O)NCC2CCCO2)c1", "note": "(stereo not drawn)", "max response": "-0.953% (inactive)"}, {"smiles": "O=C(NCCN1CCOCC1)c1c(F)c(F)c(F)c(F)c1F", "max response": "-3.15% (inactive)"}, {"smiles": "CSc1ncc(Cl)c(C(=O)Nc2cc(C)ccc2C)n1", "max response": "7.29% (inactive)"}, {"smiles": "CC(=O)Nc1ccc(S(=O)(=O)N2CCC(C(=O)NC3CC3)CC2)cc1", "max response": "-6.68% (inactive)"}, {"smiles": "CCOC(=O)C1CCN(C(=O)C2CCCN(S(=O)(=O)c3ccc(OC)c(Cl)c3)C2)CC1", "note": "(stereo not drawn)", "max response": "-4.35% (inactive)"}, {"smiles": "Cn1c(=O)n(C)c2cc(S(=O)(=O)N3CCCc4ccccc43)ccc21", "max response": "-0.606% (inactive)"}, {"smiles": "Cc1ccc(CSc2nc(-c3ccccc3)c(C#N)c(=O)[nH]2)cc1", "max response": "-11.1% (inactive)"}, {"smiles": "COc1ccc(NC(=O)CCNC(=O)Cn2cnc3sc4c(c3c2=O)CCCC4)cc1OC", "max response": "-3.75% (inactive)"}, {"smiles": "c1ccc(-c2nccc(-c3ccc(-n4cnc5ccccc54)cc3)n2)nc1", "max response": "-1.84% (inactive)"}, {"smiles": "CCN(CC)S(=O)(=O)c1ccc(NC(=O)CN(c2cccc(F)c2)S(C)(=O)=O)cc1", "max response": "-1.18% (inactive)"}, {"smiles": "Cc1cccc(OCC(O)CN2CCN(CCN3C(=O)c4cccc5cccc(c45)C3=O)CC2)c1C", "note": "(stereo not drawn)", "max response": "-8.1% (inactive)"}, {"smiles": "CC(=O)NC(=S)Nc1ccc(NC(=O)c2cccnc2)cc1", "max response": "1.22% (inactive)"}, {"smiles": "CC1CC(C)CN(CCCNC(=O)c2csc3c2CCCCC3)C1", "note": "(stereo not drawn)", "max response": "13.5% (inactive)"}, {"smiles": "COC(=O)c1cccc(N(CC(=O)NCC2CCCO2)C(=O)CCC(=O)Nc2cc(C)on2)c1", "note": "(stereo not drawn)", "max response": "-2.44% (inactive)"}, {"smiles": "O=C(Nc1cccc(Cl)c1)OCc1ccccn1", "max response": "26.4% (inactive)"}, {"smiles": "CCn1c(C)cc(=O)cc1-c1ccc(Cl)cc1", "max response": "-3.63% (inactive)"}, {"smiles": "O=C(/C=C/c1ccccc1)c1ccoc1", "max response": "40.4% (active)"}, {"smiles": "CCOc1cc(NC(=O)c2ccccc2C(=O)O)c(OCC)cc1NC(=O)c1ccccc1F", "max response": "-0.886% (inactive)"}, {"smiles": "COC(=O)c1ccccc1NC(=O)C1CCN(C(=O)N2CCOc3ccccc32)CC1", "max response": "0.401% (inactive)"}, {"smiles": "COc1ccc(-c2csc(NC(=O)COC(=O)Cc3ccc(Cl)cc3Cl)n2)cc1", "max response": "45.1% (active)"}, {"smiles": "O=C(c1ccccc1)N1CCN(C(=O)c2cc3nc(-c4ccccc4)cc(C(F)(F)F)n3n2)CC1", "max response": "-1.97% (inactive)"}, {"smiles": "Cc1ccc(S(=O)(=O)c2ccc(Oc3ccccc3)cc2)cc1", "max response": "-0.97% (inactive)"}, {"smiles": "CCC1CCCCN1C(=S)Nc1ccc(SC(F)F)cc1", "note": "(stereo not drawn)", "max response": "1.07% (inactive)"}, {"smiles": "COc1ccc(CC(=O)N2N=C(C)CC2(O)C(F)(F)F)cc1", "note": "(stereo not drawn)", "max response": "15.5% (inactive)"}, {"smiles": "COc1ccc(-n2ncc3c2CC(C)(C)CC3NC(=O)CCc2c(C)nn(C)c2C)cc1", "note": "(stereo not drawn)", "max response": "0.573% (inactive)"}, {"smiles": "O=C(c1cc(-c2ccncc2)nc2ccccc12)N1CCC2(CC1)OCCO2", "max response": "2.43% (inactive)"}, {"smiles": "COC(=O)c1ccc(S(=O)(=O)N2CCc3ccccc3C2)cc1", "max response": "-0.876% (inactive)"}, {"smiles": "O=C(NC1CCCCCC1)c1cccnc1Sc1ccc(Cl)cc1", "max response": "-2.31% (inactive)"}, {"smiles": "O=C(/C=C/c1cn(-c2ccccc2)nc1-c1ccc2c(c1)OCCO2)NCCCN1CCOCC1", "max response": "13.7% (inactive)"}, {"smiles": "Cc1cc(-c2ccccc2)nc(N2CCC(C(=O)NC34CC5CC(CC(C5)C3)C4)CC2)n1", "max response": "27.8% (active)"}, {"smiles": "CCOc1ccc(OCC(=O)Nc2c3c(nn2C(C)(C)C)CS(=O)(=O)C3)cc1", "max response": "0.307% (inactive)"}, {"smiles": "Cc1ccc2nc(COc3ccc(N(C)S(=O)(=O)c4ccccc4)cc3)cc(=O)n2c1", "max response": "-1.15% (inactive)"}, {"smiles": "Cc1ccc(C23CC4CC(CC(C(=O)NCC(=O)O)(C4)C2)C3)cc1", "max response": "-6.43% (inactive)"}, {"smiles": "CN(C)c1ccc(C(CNC(=O)c2ccc(F)cc2)c2c[nH]c3ccccc23)cc1", "note": "(stereo not drawn)", "max response": "-1.36% (inactive)"}, {"smiles": "COc1ccc(S(=O)(=O)N(CC(=O)NCc2ccco2)c2ccc(F)cc2)cc1", "max response": "-2.34% (inactive)"}, {"smiles": "CCCCC(=O)NCc1ccc(F)cc1", "max response": "-4.14% (inactive)"}, {"smiles": "O=C(NCc1cc(C(F)(F)F)cc(C(F)(F)F)c1)C1CC(c2cccc(F)c2)=NO1", "note": "(stereo not drawn)", "max response": "-1.65% (inactive)"}, {"smiles": "O=C(N/N=C\\c1cccc(Br)c1)c1ccccc1-n1cccc1", "max response": "1.75% (inactive)"}, {"smiles": "CN(CC(=O)NCc1ccncc1)S(=O)(=O)c1ccc(Br)cc1", "max response": "-0.724% (inactive)"}, {"smiles": "Cc1cccc(NC(=O)C2CCCN(C(=O)Nc3ccc(F)cc3)C2)c1C", "note": "(stereo not drawn)", "max response": "-3.65% (inactive)"}]}]}
